Test results published in the supplement of paper PMC6555819.

Test system: LXRb:RXRa (NR concentration 270 nM, RXRa partner concentration 90 nM)
Experiment: PBM binding z-score (relative to random genomic background probes); higher = stronger binding; sequences stand for … in GC…GCGATTGACAGCGTAGAATGAAGG
Description: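 Protein-binding microarray (Agilent 4x180K custom design, double-stranded 60-nt probes: 5' GC cap, 34-nt variable region, 24-nt constant primer region; full probe sequence given). Purified or IVT nuclear receptor:RXRα heterodimers (3:1 NR:RXRα, mostly 270:90 nM) or homodimers were incubated for 1 h in PBS with 2% milk and no ligand, then detected with Alexa488 antibodies. Fluorescence from o1-orientation probes (~5 replicates averaged) was converted to z-scores against 500 random hg19 background probes. Variable regions are seed direct-repeat (DR0–DR5) sites, all their single-nucleotide variants and half-site ablations.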

Row | Sequence | PBM binding z-score
1 | AGAATGGGGTTACCAAAGATCAGGGAAACGCTTG | 5.03
2 | ACGCGGAGGACAAAGGTCAGAGCTACGCCAGTGA | 3.19
3 | TTACCAAGGTCAAGGTCGTTGATCCCTCTGTAGA | 5.02
4 | ATATGTAGGTTACATCCGGGTCATCCAGGCTATG | 2.76
5 | GATACAGGGTCAGCTACAGGCCAGAGTATGGAAA | 2.51
6 | CCTAGTTGGTCAAGGTCACACCCGCTATAGGTAC | 3.5
7 | AATACAGGGTCATCTTAGGCCAGAGTACGCACAG | 5.12
8 | TAGCCTAGTTCATTCAGGGGCCAGTATAGAAAGC | 0.643
9 | CGTCAAAGTTCAACTGAGGTAACGTAAAGCACGC | 4.09
10 | TCTTGTAGATCAATAGAAGTTAAGAAAGTGCGCT | 0.436
11 | CGCACTAGGTCATCCAGGACAGTGAATACATTGA | 2.21
12 | TAGCCTAGGTCATTCAGGGGCCACTATAGAAAGC | 3.38
13 | ATCGAAAGGTCGACGCGGTGAGTATACACCGTTT | 2.25
14 | TCTCGGAGGACACCAAAGGTCAGAGCTCGACATC | 3.46
15 | ATCGAAAGGTCGACCAGGTGAGTATACACCGTTT | 3.1
16 | TGTATGAGGTTAAAGATCAGGGAACGTGGCGTCG | 2.16
17 | TACCCTAGGTCATTGGGCCAGTATAGTACGCATC | 4.07
18 | TACCCTAGGTCATGGGCCAGTATACCACGCGAAC | 4.07
19 | CGTCCAAGGTCATATGAGGTCAGTGAAGACAGAT | 6.58
20 | CCTAGTTGTTCAGGAGGTCACACACCGGATATGA | 3.76

Row | Sequence | PBM binding z-score
21 | GATACAGGGTCGGCTAGAGGCCAGAGTATGGAAA | 0.129
22 | CCTTACGGGTCACGTGGTTATAGCACGACGAGCG | 3.48
23 | TTGCCAAGGTGAAAGGTCGTTGATGCACGCCTTG | 2.63
24 | CCTTACGGGTAACGAGGTTATAGCACGACGAGCG | 0.414
25 | CCAGACAGGTGAGAAGGTAACTCAGCCTCGATTA | 0.609
26 | CGTCCAAGGTCATAGAGGTCAGTGAATGCCGAGT | 5.69
27 | CATACAGGGTCGGCTAGGCCAGAGTAGGGACGGC | -0.242
28 | CCTACTGGGCCACGAAAGGCCATTGATTCAGTGA | -0.37
29 | TCTGCTAGGTCAACGTTGGTCAGCTAATCTGCTA | 1.61
30 | AGTCAAAGTTCATCTAGGTAACATAAGATATGCT | 3.93
31 | TCTGCTAGGTCATCGATGGTCAGCTAATCTGCTA | 1.73
32 | CAAACTAGGTCACGAGAGGTCAAAGTCGAATGAC | 7.33
33 | ATCGAAAGGTCGTGAGGTAAGTATACAGAAAGGC | 3.5
34 | TATACAAGGTCAAAGGCCAGAGTACGAATGTCGA | 5.46
35 | CGTCCAAGGTCAGCGGGTCAGTGAAAGCGACGTG | 3.11
36 | TAGCCTAGGTCATTCAGGGGCAAGTATAGAAAGC | 4.97
37 | CGAACAAGGTCACCAGGACAGTGAAGAGGTTGGA | 4.28
38 | ATTTGTAGGTTACATCCGGGTCATTCAGGCTATG | 3.54
39 | CGAACTAGGTCAAGGGACAGTGAAAGGCGACGTA | 1.33
40 | CGTCAAACTTCAACTAAGGTAACGTAAAGCACGC | 0.543
